An excerpt weighted towards active compounds, which were near 0.4% of everything screened.
USP1-UAF1 inh: Inhibitors of USP1/UAF1: Primary Screen; Ubiquitin carboxyl-terminal hydrolase 1 (Homo sapiens), O94782; recombinant USP1/UAF1, Ub-Rhodamine cleavage fluorescence; Potency, µM (doses to about 57.1 µM), for inactives: at the highest dose activity change, negative = inhibition, usual class: inhibitors; 0.23% of 390,000 active; AID 743255, 2014; active means well fitted inhibition curve with a large enough effect; inconclusive means small, poorly fitted or top-dose-only effect; inactive means no such curve, though single readings can be large or run the other way; further: potency means the concentration at half of the fitted maximal effect; on the % scale 0 is the no-effect control and ±100 the full control effect; nearly all actives have a fitted effect of over 60% in size
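USP1/UAF1 complex (1 nM) preincubated 15 min at room temperature with compound, then Ub-Rho substrate (150 nM final) added. Kinetic fluorescence at 480/540 nm over 6 reads at 60 s intervals; 50 mM HEPES pH 7.8, 0.5 mM EDTA, 0.1 mg/ml BSA, 1 mM TCEP, 0.01% Tween-20.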
TRPV1 PAM: HTS Assay for Compounds that Act as Potentiators of the Vanilloid Receptor 1; Transient receptor potential cation channel subfamily V member 1 (Homo sapiens), Q8NER1; TRPV1-expressing cells, Fluo-8 calcium influx, capsaicin EC20 potentiation; potentiation, % at 8.33 µM; 0.02% of 320,000 active; AID 540277, 2011; in the data active means potentiation above about 80%; inconclusive means between about 30% and that limit; further: 0% is about no effect
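Cells expressing TRPV1 were dye-loaded with Fluo-8 and read kinetically: 10 s baseline, 3 min after compound (agonist portion), then 2 min after EC20 capsaicin (allosteric enhancer portion). Calcium-bound dye fluorescence at 480/520 nm.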
TRPML1 inh: qHTS for Inhibitors of the Human Mucolipin Transient Receptor Potential 1 (TRPML1); activity change, negative = inhibition, % (test concentration not listed); 0.02% of 390,000 active; TRPML1-inducible cells, Ca2+ dye fluorescence, FDSS; stronger effect = lower value; inhibition of EC80 agonist-evoked calcium signal; Mucolipin-1 (Homo sapiens), Q9GZU1; in the data active means activity change below about -50%; inconclusive means between about -30% and that limit;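 further: stimulus is agonist 54-4 at its EC80 concentration; on the % scale 0 is the no-effect control and ±100 the full control effect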
Target sequence (Q9GZU1 whole entry, looked up): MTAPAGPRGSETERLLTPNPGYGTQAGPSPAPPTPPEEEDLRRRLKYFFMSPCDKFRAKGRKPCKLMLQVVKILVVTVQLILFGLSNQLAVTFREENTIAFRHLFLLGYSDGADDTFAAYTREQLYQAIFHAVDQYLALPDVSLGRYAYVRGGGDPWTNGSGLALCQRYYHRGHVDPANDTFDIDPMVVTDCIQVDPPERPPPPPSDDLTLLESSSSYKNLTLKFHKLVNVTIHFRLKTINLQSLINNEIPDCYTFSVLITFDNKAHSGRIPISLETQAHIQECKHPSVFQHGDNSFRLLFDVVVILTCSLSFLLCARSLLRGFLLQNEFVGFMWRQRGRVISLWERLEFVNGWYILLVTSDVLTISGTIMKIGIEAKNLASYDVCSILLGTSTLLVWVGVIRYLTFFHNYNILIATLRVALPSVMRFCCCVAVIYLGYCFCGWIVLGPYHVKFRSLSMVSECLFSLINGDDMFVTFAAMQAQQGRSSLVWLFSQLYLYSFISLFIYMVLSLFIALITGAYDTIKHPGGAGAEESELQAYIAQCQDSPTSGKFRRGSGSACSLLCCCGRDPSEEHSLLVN
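TRPML1-DL cells, Tet-induced overnight (~16 h, 37 °C) at 1,500 cells/well, were loaded with Ca8 no-wash dye plus quencher for 45-90 min at room temperature. Compounds were pinned during FDSS kinetic reading; agonist 54-4 at EC80 (4 uM final) then added.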
TRPV1 ag: HTS Assay for Compounds that Act as Agonists of the Vanilloid Receptor 1; TRPV1-expressing cells, Fluo-8 calcium influx, agonist mode; activation, % at 8.33 µM; 0.19% of 320,000 active; AID 540275, 2011; in the data active means activation above about 80%; inconclusive means between about 30% and that limit; further: 0% is about no effect
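TRPV1-expressing cells were cultured overnight at 35.5C and loaded with Fluo-8 calcium dye for 40 to 90 min at room temperature. After a 10 s baseline, compound was added and calcium influx was read kinetically for 3 min (ex 480/em 520 nm).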
TRPML1 ag: qHTS for Agonists of the Human Mucolipin Transient Receptor Potential 1 (TRPML1). Mucolipin-1 (Homo sapiens), Q9GZU1. TRPML1-expressing cells, Ca2+ dye fluorescence, FDSS. activation, % (concentration not given with the values). 0.12% of 410,000 active. AID 624414, 2012; in the data active means activation above about 50%; inconclusive means mostly about 30% to 49%; further: 0% is about no effect
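TRPML1-DL cells, Tet-induced overnight (~16 h, 37 degrees C), loaded 45-90 min at room temperature with Ca8 no-wash calcium dye plus quencher. FDSS fluorescence: 10 s baseline, compound pin-transfer, 110 s agonist read, then EC80 54-4 (4uM final) and 110 s antagonist read.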
* = called active by the depositor; u = inconclusive; x = no result given.

SMILES | USP1-UAF1 inh | TRPV1 PAM | TRPML1 inh | TRPV1 ag | TRPML1 ag
COC(=O)c1ccccc1-c1c2ccc(=N)cc-2oc2cc(N)ccc12 | -101% | -5 | -23 | 123* | 99*
COc1ccc(Nc2nc(C)nc3c2oc2ccccc23)cc1 | -18% | -14 | -3 | 98* | 2
O=C(NCCCNCc1ccccc1)/C(=N\O)c1ccccc1 | 7% | 6 | 3 | 0 | 1
CC(NS(C)(=O)=O)C(c1cccs1)N1CCN(c2ccccc2)CC1 (stereo not given) | u | 26 | 13 | 7 | 1
Cc1ccc(OCCSc2nc3ccccc3n2CC(=O)O)cc1C | 2% | 95* | 4 | -2 | 1
O=C(COc1ccc(Cl)cc1)NNC(=O)c1ccccc1C(=O)O | -12% | 1 | 0 | 1 | 1
S=C(NCCSCc1c(Cl)cccc1Cl)Nc1ccccc1 | -10% | -1 | -11 | u | -1
Cc1cccc(C(=O)NC(=S)NNC(=O)c2ccccc2Cl)c1 | -20% | -10 | 18 | 21 | 68*
O=c1cc(-c2ccc(O)cc2)oc2c1ccc1ccccc12 | -22% | -10 | 31 | u | 0
N#Cc1c(-c2ccccc2)nc(SCC(=O)N(c2ccccc2)c2ccccc2)[nH]c1=O | -26% | 25 | 27 | 3 | 3
C[n+]1ccc(/C=C/c2c[nH]c3ccc(F)cc23)cc1 | 28µM* | 11 | -13 | -6 | 15
CC(C)(C)c1ccc(NC(=O)N2CCCN(c3ccc([N+](=O)[O-])cn3)CC2)cc1 | -8% | -16 | -5 | 92* | 0
COc1ccccc1NC1=C(N2CCCCC2)C(=O)c2ccccc2C1=O | 18µM* | 8 | -16 | 0 | 1
Cc1cc(C(=O)Nc2ccc([N+](=O)[O-])cn2)cs1 | -16% | -36 | 1 | 83* | -1
O=[N+]([O-])c1ccc(/C=C/C2=NN(c3ccccc3)C(c3ccco3)C2)cc1 (stereo not given) | -16% | 26 | -13 | u | 60*
N#Cc1c(-c2ccccc2)nc(SCC(=O)N2c3ccccc3Sc3ccccc32)[nH]c1=O | 32µM* | -7 | x | 14 | x
CC1OC(Nc2cccc3ccccc23)C(O)C(O)C1O (stereo not given) | 22µM* | -5 | -14 | 1 | 0
Cn1nc(C(C)(C)C)c(NC(=O)c2cccs2)c1C(C)(C)C | 1% | 29 | -17 | -1 | 78*
CC[n+]1c(/C=C(\C)OC)sc2ccccc21 | -17% | -1 | -7 | -3 | 1
O=S(=O)(c1ccc(Br)cc1Cl)N1CCN(CCO)CC1 | -21% | -2 | 12 | 1 | 0
CC1CC(C)(C)N(C(=O)CN2C(=O)c3ccccc3C2=O)c2ccccc21 (stereo not given) | -3% | -9 | -15 | 23 | 94*
C/C(=N\NC(=O)c1ccncc1)c1cccc(NC(=O)c2ccc(C(C)(C)C)cc2)c1 | u | 0 | -4 | 85* | 1
COc1cccc(N2CCN(c3nc(C)cc(=O)[nH]3)CC2)c1 | 2% | -11 | x | 97* | x
O=C(OCCn1cncn1)c1cc2ccccc2oc1=O | 8% | 10 | -7 | 1 | 0
CN(C)c1ccc(C=C2C(=O)c3ccccc3C2=O)cc1 | x | x | x | x | 51*
SMILES | USP1-UAF1 inh | TRPV1 PAM | TRPML1 inh | TRPV1 ag | TRPML1 ag
CC1=Nc2ccccc2/C1=C\c1nc(-c2ccc(C(F)(F)F)cc2)oc1O | 13µM* | -4 | 9 | 6 | 14
Cc1ccc(C(=O)NC2(O)C(=O)c3ccccc3C2=O)cc1C | u | 0 | 6 | 0 | 1
O=C(Nc1ccc(F)cc1)c1ccc2snnc2c1 | -14% | -18 | -7 | 82* | 0
O=C(/C=C/c1ccc(O)cc1)c1ccc(NC2=C(N3CCCCC3)C(=O)c3ccccc3C2=O)cc1 | 16µM* | 11 | 14 | -9 | 2
O=C1c2ccccc2C(=O)N1CCc1c(-c2[nH]c3ccccc3c2CCN2C(=O)c3ccccc3C2=O)[nH]c2ccccc12 | -14% | x | -4 | x | 0
CC(C)(c1cc(Br)c(O)c(Br)c1)c1cc(Br)c(O)c(Br)c1 | -22% | 1 | 10 | 0 | 0
COc1ccc(CNC(=O)CCC(=O)c2ccc(F)cc2)cc1OC | -22% | x | 4 | x | -1
Cc1cc(C)c2nc(NNC(=O)c3cc(=O)c4ccccc4o3)sc2c1 | 28µM* | -1 | -1 | 1 | -1
CCN(CC)CC(O)CN1C(=O)NC(C)(C)C1=O (stereo not given) | -16% | 0 | -12 | -1 | 0
O=C(NC1CC1)C1=NOC(CNc2ncc(C(F)(F)F)cc2Cl)C1 (stereo not given) | -25% | -5 | 5 | 80* | -1
Cc1ccc(CNC(=O)C2=NNC(=O)CC2)cc1 | -5% | 2 | -6 | -1 | 1
O=C(COc1ccc(F)cc1Br)Nc1ccccc1N1CCCC1 | -22% | x | -2 | x | 0
CC1C/C(=C/c2cccn2C)C(=O)/C(=C/c2cccn2C)C1 (stereo not given) | u | -3 | -14 | 100* | 28
CCOC(=O)C1=C(c2ccccc2)N=c2s/c(=C\c3cc(OC)c(OC)c(OC)c3)c(=O)n2C1c1cccs1 (stereo not given) | 22µM* | -23 | -14 | -2 | 0
CC1CCN(C2=NC(=O)/C(=C/c3cccc(O)c3)S2)CC1 | -16% | -26 | 14 | u | -2
CCOC(=O)/C=C(\C)Sc1cc(O)c2ccccc2c1O | 7.9µM* | 7 | 54 | 6 | 1
COc1ccc(C(=O)c2sc3nc(C)cc(-c4cccs4)c3c2N)cc1OC | u | 15 | -21 | 17 | 52*
O=C(NCc1ccccc1)c1ccc(CSc2nc3cccnc3n2Cc2ccccc2)cc1 | -14% | x | 20 | x | 4
COc1cccc(NC(=O)c2sc3nc(C)c(C(=O)Nc4ccc(C)cc4C)c(-c4sccc4C)c3c2N)c1 | u | x | -3 | x | 3
Cc1ccc(S(=O)(=O)N2CCc3cc4c(cc3C2C)OCCCO4)cc1 (stereo not given) | -9% | u | 28 | 15 | 4
CCOCCc1nn2c(=O)cc(COC(=O)c3ccco3)nc2s1 | 3% | x | -23 | x | 0
Cc1sc(-c2cc3c([nH]c2=O)CC(c2ccccc2)CC3=O)nc1-c1ccc(Cl)cc1 (stereo not given) | -6% | x | 9 | x | 0
Cc1ccc2c(c1)c(/C=C/c1cc[n+](C)cc1)c(C)n2C | 22µM* | 3 | 3 | 4 | 6
COc1cc(/C=C2\SC(=Nc3ccc(Cl)c(C(=O)O)c3)NC2=O)c(Br)c(Br)c1O | 18µM* | -5 | -4 | u | 67*

Source: PubChem BioAssay (National Center for Advancing Translational Sciences (NCATS))
